# Compound activity: PubChem BioAssay, National Center for Advancing Translational Sciences (NCATS)
# Sampled rows, rich in hits. Any-hit rate of the full collection: about 7.4%.
# SMN2 splice enh: increases expression of the SMN2 splice variant. HEK293 SMN2-luciferase splicing reporter, luminescence, 30-36 h. Potency, µM (doses to about 46.1 µM), actives largely listed as activators. 210,000 tested, 2.8% active. AID 1458; note: nearly all actives have a fitted effect of over 55% in size
#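 HEK293 cells carry an SMN2 […]–luciferase reporter in which exon 7 inclusion puts luciferase in frame. Cells were plated 10-12 h before compound addition, then incubated 30-36 h at 37C. ONE-Glo luminescence was read; sodium butyrate at 4.5 mM final served as control.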
# FLuc modulator: inhibits or activates purified firefly luciferase, miR-21 counter-screen; P08659; purified FLuc, Km substrates, luminescence inhibition; Potency, µM (top dose mostly 57.5 µM), most hits filed as inhibitors; 360,000 tested, 6.9% active; note: nearly all actives have a fitted effect of over 55% in size
# Target sequence (P08659 whole entry, looked up): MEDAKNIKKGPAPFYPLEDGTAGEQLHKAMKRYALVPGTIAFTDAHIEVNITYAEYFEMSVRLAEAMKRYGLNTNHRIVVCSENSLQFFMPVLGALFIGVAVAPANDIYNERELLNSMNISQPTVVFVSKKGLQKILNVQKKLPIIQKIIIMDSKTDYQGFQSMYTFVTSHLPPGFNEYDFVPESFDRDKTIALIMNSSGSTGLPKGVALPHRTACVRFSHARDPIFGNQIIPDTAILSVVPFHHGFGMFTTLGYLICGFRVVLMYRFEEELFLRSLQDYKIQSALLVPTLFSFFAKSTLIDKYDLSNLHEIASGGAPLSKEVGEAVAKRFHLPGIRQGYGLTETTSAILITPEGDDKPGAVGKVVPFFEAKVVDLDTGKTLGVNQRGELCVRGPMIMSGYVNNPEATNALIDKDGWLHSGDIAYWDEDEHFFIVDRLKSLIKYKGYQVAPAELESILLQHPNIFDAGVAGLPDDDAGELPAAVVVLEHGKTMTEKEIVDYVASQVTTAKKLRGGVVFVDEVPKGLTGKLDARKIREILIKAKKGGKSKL
#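 Biochemical qHTS of compounds, final roughly 60 µM downward over six points, against 10 nM purified firefly luciferase using Km concentrations of substrates (10 uM D-luciferin, 10 uM ATP) in Tris acetate pH 7.5 buffer; luminescence output.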
# ELG1 genotoxic: induces genotoxicity in HEK293T cells with luciferase-tagged ELG1; 330,000 tested, 1.3% active; Potency, µM (doses to about 46 µM), most hits filed as activators; HEK293T ELG1-luciferase reporter, luminescence, 16 h; note: nearly all actives have a fitted effect of over 60% in size
#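 Genotoxicity was scored as increased ELG1-luciferase reporter signal, measured by ONE-Glo luminescence (30 min, room temperature). Compound or vehicle exposure of the HEK293T reporter cells lasted 16 hr at 37°C.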
# NPC1 promoter act: activators of NPC1 promoter; Huh7 NPC1 promoter luciferase reporter, 24 h; Potency, µM (highest dose often 9.22 µM), most hits filed as activators; 320,000 tested, 2.4% active; note: nearly all actives have a fitted effect of over 60% in size
#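 In 1536-well qHTS, Huh7 cells harboring an NPC1 promoter–luciferase construct received compound for 24 h; activation was quantified by luminescence following luciferase reagent addition.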
# Rab9 prom act: Rab9 promoter activation | AID 485297 | 320,000 tested, 2.8% active | Potency, µM (series often up to 9.22 µM), most hits filed as activators | Huh7 Rab9 promoter-luciferase reporter, luminescence, 24 h; note: nearly all actives have a fitted effect of over 60% in size
#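 Luciferase signal after 10 min detection reagent at ambient indicates Rab9 promoter upregulation; stably transfected Huh7 cells were treated 24 h with compound in DMSO at 37 °C, 5% CO2.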
# A number is an active result; n = inactive; u = inconclusive; x = not tested or not shown; [ ] = another dose, or the depositor's remark. Calls come from the whole dose curve; as a rule, active = well fitted curve in the direction sought with a large enough effect; inconclusive = small, poorly fitted or top-dose-only effect, or another doubt; inactive = no such curve, though single readings can be large; an effect the other way counts as inactive or inconclusive.
SMILES,SMN2 splice enh,FLuc modulator,ELG1 genotoxic,NPC1 promoter act,Rab9 prom act
CCc1cc2cc(C(=O)Nc3ccccc3F)sc2s1,u,0.757µM,1.16µM,2.24µM,1.78µM
CC(c1ccccc1)N1C(=O)c2ccc(C(=O)Nc3ccccc3C(=O)O)cc2C1=O (stereo not given),x,23.9µM,n,n,n
CCCC(=O)NCC1(N(C)C)CCCCC1,x,n,x,x,x
O=C(COc1ccccc1Cl)NCC1(N2CCOCC2)CCCCC1,x,n,x,x,x
Cc1ccc(C(=O)Nc2sc(C)c(-c3ccccc3)c2C(N)=O)cc1[N+](=O)[O-],n,3.38µM,2.91µM,n,n
Nc1ccc(S(=O)(=O)O)cc1,n,x,x,x,x
COc1ccc(/C=C/C(=O)c2cc3c(cc2N)OCO3)cc1,u,2.1µM,u,u,u
O=C(Nc1ccsc1C(=O)O)c1ccc(Cl)cc1,x,8.5µM,23µM,2.8µM,4µM
CCCCS(=O)(=O)N1C2=NC(C(=O)OC)=C(C(=O)OC)[C@@H]3Nc4ccccc4[C@]23C[C@H]1C(=O)OC,n[9.22 µM],x,x,x,x
Cc1ccnc(NS(=O)(=O)c2ccc(NC(=O)/C=C/c3cccs3)cc2)n1,n,u,n,n,n
Cc1ccc(NC(=O)/C=C/c2cccs2)c([N+](=O)[O-])c1,u,1.51µM,u,3.16µM,3.16µM
CCOc1ccc(CNC(=O)CCS(=O)(=O)c2cc3c4c(c2)CCN4C(=O)CC3)cc1OC,x,n,x,x,x
Cc1ccc(OCC(=O)Nc2ccc3c(c2)OCO3)cc1C,x,23.9µM,n,n,n
COc1ccc(-c2nc3ccc([N+](=O)[O-])cc3[nH]2)cc1,1µM,1.5µM,u,1.6µM,1.1µM
COc1cccc(CSc2nc3cc(OC)c(OC)cc3c3nc(CCn4nc(C)cc4C)nn23)c1,n,n,x,x,x
Cc1ccc(C)c(Cn2nc(C)n3c(cc4cc(C)ccc43)c2=O)c1,n,n,x,x,x
CC(=O)Nc1cccc(-c2nnc(SCC(=O)c3cc([N+](=O)[O-])ccc3Br)o2)c1,n,n,x,x,x
CCC(=O)Nc1ccc(NC(=O)c2oc3ccccc3c2C)cc1,x,5.4µM,n,n,n
O=C(Oc1ccc2ccc(O)cc2c1)c1ccccc1Cl,x,2.4µM,u,n,n
CCN(CC)c1ccc(NC(=O)C2COc3ccc(OC)cc3C2)c(C)c1 (stereo not given),x,n,x,x,x
COc1ccc(C(=O)NCC2OCCc3ccccc32)c(O)c1 (stereo not given),u,21µM,u,n,u
Cc1ccc(N(C(=O)Cn2nnc(-c3ccc(C)o3)n2)C(C(=O)NC2CCCC2)c2ccco2)cc1 (stereo not given),28µM,n,n,n,n
CCOc1ccccc1NC(=O)CN1C(=O)C2(SCC(=O)N2c2cccc(F)c2)c2ccccc21 (stereo not given),x,n,x,x,x
C=C(C)C(=O)Nc1nnc(-c2cccs2)s1,n,17µM,n,n,n
O=Cc1cccn1-c1ccccc1,x,n,n,n,n
SMILES,SMN2 splice enh,FLuc modulator,ELG1 genotoxic,NPC1 promoter act,Rab9 prom act
Cc1ccc(CNC(=O)c2ccc(CN3CC(=O)N4CCCCC4C3=O)cc2)cc1 (stereo not given),x,n,x,x,x
COC(=O)C1CCN(C(c2ccccc2)c2sc3nc(-c4ccco4)nn3c2O)CC1 (stereo not given),x,n,x,x,x
O=C(CC(c1cccs1)N1Cc2ccccc2C1=O)Nc1ccc(Cl)cc1 (stereo not given),x,n,x,x,x
O=C(COC(=O)Cc1ccccc1F)Nc1ccc(SC(F)F)cc1,u,13.5µM,n,n,n
CCc1ccc(-c2cc(C(=O)Nc3ccc(S(=O)(=O)NC(C)=O)cc3)c3ccccc3n2)cc1,n,0.54µM,n,u,n
O=C(Nc1ncc(Cc2cccc(Cl)c2)s1)c1cccs1,n,15.1µM,n,u,u
COc1ccc(NC(=S)N/C(=N/CS(=O)(=O)c2ccccc2)c2ccccc2)cc1,n,2.7µM,u,2.8µM,u
COc1ccc(-c2csc(N3CCOCC3)n2)cc1OC,u,12µM,18.4µM,u,u
CC(=O)c1cccc(N/C=C\C(=O)c2ccc(C)cc2)c1,6.3µM,0.3µM,2.6µM,0.79µM,0.79µM
CC1CCN(C(=O)c2ccc(NC(=O)c3cccs3)cc2)CC1,x,u,n,n,n
Cn1cc2ccc(N)cc2n1,x,n,n,n,n
CC(C)(C)OC(=O)N1CCC(c2c(C(=O)NCc3ccco3)cnn2-c2ccc(F)cc2F)CC1,x,n,x,x,x
CCN(CC)CC(=O)Nc1nc(-c2ccc(Cl)cc2)cs1,n,n,n,n,n
Clc1ccc(-c2nc(Cc3ccccc3Cl)no2)cc1,n,15µM,n,n,n
CC12COC3(C(=O)Nc4ccccc4)CC1CCC32C (stereo not given),x,n,n,n,n
CCN(CC)CCN(C(=O)c1ccc2ncsc2c1)c1nc2cc3c(cc2s1)OCO3,x,9.5µM,2.9µM,0.71µM,u
CCN(CC)CCCNC(=S)Nc1ccc(Br)cc1,x,10.7µM,23.1µM,u,u
COC(=O)c1sc(-c2ccc(Cl)cc2)cc1NC(=O)COCC(=O)O,x,u,n,n,n
CSc1ccccc1-c1nnc(-c2ccc(Cl)cc2Cl)o1,u,2.1µM,u,u,3.2µM
Brc1ccccc1-c1nc2c3ccccc3ncn2n1,x,u,n,u,3.2µM
Cc1ccc(NC(=O)CCn2c(=O)c3cccn3c3ccccc32)cc1Cl,x,n,x,x,x
O=c1oc(-c2cccs2)nc2sc3c(c12)CCCC3,u,2.4µM,n,n,n
O=c1c(-c2cc(O)c(O)c(O)c2)coc2cc(O)c(O)c(O)c12,n,x,x,x,x
COc1ccc(N2CCN(Cc3nc(-c4ccc(C)cc4)no3)CC2)cc1,n,n,x,x,x
CSc1ncc2c(n1)-c1ccccc1N(Cc1ccc(Cl)cc1)S2(=O)=O,x,n,x,x,x
SMILES,SMN2 splice enh,FLuc modulator,ELG1 genotoxic,NPC1 promoter act,Rab9 prom act
O=C=Nc1ccc(Cc2ccc(N=C=O)cc2)cc1,n,x,x,x,x
Cc1cc(C)c2nc(N3CCCC(C(=O)NC4CCCC4)C3)sc2c1 (stereo not given),x,9.5µM,n[9.26 µM],n,u
CCOc1ccc(-c2cc(C(=O)O)c3ccccc3n2)cc1,11.2µM,0.675µM,3.26µM,u,1.58µM
Cn1c(=O)n(C)c2cc(N3CCOCC3)c(NS(=O)(=O)c3cccc(C#N)c3)cc21,x,n,x,x,x
Cc1c(C(=O)N(C)c2cccc(C(F)(F)F)c2)sc2nc3n(c(=O)c12)CCCCC3,x,13µM,x,x,x
C(=C\c1nc(-c2ccncc2)no1)/c1ccccc1,x,n,n,n,n
Cc1ccc(-c2nnc(Nc3ccc(Cl)c(Cl)c3)c3ccccc23)cc1S(=O)(=O)NCCO,n,u,x,x,x
COc1cc(/C=N/NC(=O)c2ccccc2O)ccc1OC(=O)CC1SC(=O)NC1=O (stereo not given),x,17µM,n,n,n
O=C(CCCOc1ccc(Cl)cc1Cl)Nc1ccccc1C(=O)O,x,8.5µM,n,2.5µM,3.5µM
O=C1CCC2S/C(=C/Nc3ccc(C(F)(F)F)cc3)C(=O)N12 (stereo not given),n,15µM,n,n,n
CCOC(=O)/C=C/C(=O)N1CCc2ccccc21,n,11µM,n,n,n
CCOc1ccc2nc(N3CCCC(C(=O)NCCc4ccc(OC)cc4OC)C3)sc2c1 (stereo not given),14µM,u,x,x,x
NCCC[C@@H](CC(=O)N[C@@H]1CCNC[C@H]1C(=O)N[C@H](CC(=O)N[C@@H](CCC(=O)O)CC(=O)O)Cc1ccccc1)NC(=O)C[C@H](CO)NC(=O)[C@@H]1CCCC[C@H]1N,n,x,x,x,x
Brc1ccc(-c2csc(N3CCOCC3)n2)cc1,x,8.49µM,n,u,3.98µM
COc1ccc(OCCn2c(C3CC(=O)N(c4ccc(F)cc4)C3)nc3ccccc32)cc1 (stereo not given),n,n,x,x,x
CCOC(=O)c1c(C)nc2sc3c(=O)[nH]cnc3c2c1-c1ccc(OC)cc1,n,n,n,n,n
